Screens from PubChem BioAssay.
aSyn UTR act = Activators via SNCA 5'UTR binding, MLPCN. activity score, % (tested at 7.5 µM), hits read low. 300,000 compounds, 7.1% hits. alpha-synuclein 5'UTR reporter, activators screen; in the data active = activity score below about -60%
* hit, by the source's call. The list is a sample of the results.

SMILES	aSyn UTR act
Fc1cccc(CSc2nnc3c(n2)[nH]c2ccccc23)c1	-142*
O=C(/C=C/c1ccc(N2CCC(c3ccccc3)=N2)cc1)c1ccccc1	-67*
O=C(COC(=O)c1cc2ccccc2oc1=O)Nc1ccc(F)cc1F	-169*
Cn1nnnc1SCC(=O)c1ccc2c(c1)OCCO2	-67*
Cc1ccn2cc(-c3cccc(NS(C)(=O)=O)c3)nc2c1	-150*
CC(=O)Nc1ccc(OCc2ccc3c(c2)OCO3)cc1	-151*
CC(=O)c1cc(C#N)c(SCc2ccccc2C#N)nc1C	-97*
COc1ccc(C(=O)NC2=Nc3ccccc3N=C(C)C2c2ccccc2)cc1 (stereo unspecified)	-228*
c1ccc2c(Nc3ccc4c(c3)OCCO4)c3c(nc2c1)CCCC3	-82*
COc1ccc(N=c2scc(-c3ccc(OC)cc3)n2CCO)cc1	-66*
COc1ccc(-c2cc(=Nc3c(C)n(C)n(-c4ccccc4)c3=O)c3ccccc3o2)cc1	-270*
COc1ccc(N=C2O/C(=C/c3sc(=S)n(CC4CCCO4)c3O)N=C2C#N)cc1 (stereo unspecified)	-101*
CC(=O)Nc1ccc2c(c1)ncn2-c1ccccc1	-110*
CCC(=O)NCCc1nc2cc(NC(=O)COc3ccccc3)ccc2n1C	-113*
O=C(NCc1ccco1)/C(=C/c1ccc(C(F)(F)F)cc1)c1nc2ccccc2[nH]1	-94*
CCOC(=O)C1(Cc2cccc(OC)c2)CCCN(C(=O)c2cc(C)on2)C1 (stereo unspecified)	-110*
CSc1nnc(NC(=O)C23CC4CC(CC(C4)C2)C3)s1	-128*
O=C(CSc1ncn(-c2ccccc2)n1)c1cccs1	-177*
CCCNC(=O)c1cc(-c2ccc(OC)cc2)on1	-160*
CNc1ccccc(-c2ccc3cc4c(cc3n2)OCO4)c1=O	-215*
O=C(c1cc(COc2c(F)cccc2F)on1)N1CCC(c2ccccc2F)C1 (stereo unspecified)	-125*
Cc1cccc(NC(=O)c2ccc(NCCO)c([N+](=O)[O-])c2)n1	-95*
Cc1cc(C)c(O)c(-c2cc(C(=O)Nc3cccnc3)[nH]n2)c1	-108*
COc1ccc(-n2cnc3sc(-c4ccccc4)cc3c2=O)cc1	-118*
CCOc1cc(/C=C/c2cc(C(F)(F)F)[nH]c(=O)n2)ccc1O	-79*
SMILES	aSyn UTR act
O=C(Nc1ccccn1)Nc1ccccc1Cl	-131*
O=C(Nc1ccc2oc(-c3ccncc3)nc2c1)c1ccccc1F	-135*
O=C(COC(=O)Cn1cnc2ccccc21)Nc1cc2c(cc1Cl)C(=O)c1ccccc1C2=O	-162*
CCc1cccc2c1Sc1ccccc1CC2N1CCNCC1 (stereo unspecified)	104
Cc1c(CC(=O)N[C@H](C(=O)O)C(C)C)c(=O)oc2cc3c(cc12)CCC(C)(C)O3	-110*
CC(C)c1ccc2c(c1)C(c1ccc(N3CCOCC3)cc1)=NNC(c1cccs1)=N2	-103*
O=[N+]([O-])c1cc(/C=N\Nc2ccccn2)ccc1Cl	-91*
COc1ccc(C(=O)Nc2nc(-c3cccs3)c(NC(C)=O)s2)cc1	-83*
O=C(N/N=C/c1ccc([N+](=O)[O-])s1)c1ccccc1	68
Cc1nnc(NC(=O)c2ccc3ccccc3c2)s1	-145*
CCOC(=O)C1=C(c2ccccc2)OC(N)=C(C#N)C1C(C)C (stereo unspecified)	-103*
Cc1ccc(COc2ccc3c(c2)OCO3)cc1	-114*
COC(=O)c1ccc(NC(=O)C2CCCO2)cc1 (stereo unspecified)	-64*
Oc1ccccc1C1=Nc2ncnn2C(c2ccccc2)C1 (stereo unspecified)	-68*
COc1ccc(NS(=O)(=O)c2ccc(SC)cc2)c(OC)c1	-66*
COc1ccc(Nc2nc(-c3cccs3)cs2)c(OC)c1	-196*
Cc1cc(C)nc(NC(=O)/C=C/c2ccc(Cl)cc2Cl)c1	-129*
COc1ccc(-n2nc([N+](=O)[O-])c(=NCCC3=CCCCC3)n2O)cc1	-82*
O=C(CSCc1ccco1)c1ccc(Cl)s1	-116*
C/C(=N\Nc1nc2ccccc2[nH]1)c1ccc2c(c1)OCO2	-124*
C=CCSc1cc(C)nc2c(-c3ccccc3)cnn12	-74*
O=C(N/N=C\c1c(O)ccc2ccccc12)c1ccc(S(=O)(=O)N2CCCCC2)cc1	114
COC1=C(C)C(O)=C(C(=O)/C=C/c2ccccc2)C(=O)C1(C)C	-104*
CCOC(=O)c1cnn(-c2cc(Oc3ccccc3C)ncn2)c1N	-88*
COc1ccc(-c2cc3ccc(O)cc3oc2=O)cc1	-64*
SMILES	aSyn UTR act
N#Cc1ccc(-c2ccc(OCC3CNC(=O)O3)cc2)cc1 (stereo unspecified)	-75*
N=C1SCC(=O)N1c1nc(-c2ccccc2)cs1	-159*
CSc1ccccc1C(=O)Nc1ccc2c(c1)OCCO2	-65*
Cc1cc(N/N=C/c2ccccc2)nc(N2CCOCC2)n1	-83*
CC(C)C(=O)NC(c1cccc([N+](=O)[O-])c1)c1ccc2cccnc2c1O (stereo unspecified)	91
CCOC(=O)c1sc(=NC(=O)/C=C/c2ccccc2)n(C)c1C	-111*
Clc1ccsc1-c1ccnc(-n2cccc2)n1	-62*
Cc1ccsc1C(=O)OCC(=O)NCCC1=CCCCC1	-81*
O=[N+]([O-])c1ccc(O)c(NC(=S)Nc2ccccc2)c1	-157*
CCN(CC)S(=O)(=O)c1ccc2nc(NC(=O)c3ccco3)sc2c1	-63*
C#CCn1c(C)cc(C)c(S(=O)(=O)c2ccccc2)c1=O	-73*
CCOc1ccc(NC(=O)Cn2ncc3ccccc32)cc1	-129*
Nc1cnc(Nc2ccc(Br)cc2)nc1N	-106*
CCOc1ccc(N(CC(=O)Nc2ccccc2C)S(=O)(=O)c2c(C)noc2C)cc1	59
Cc1cc(N2CCCC2)nc(-c2ccccc2O)n1	-62*
Nc1ccccc1C(=O)NNC(=O)C(=O)/C=C(\O)c1ccccc1	-139*
O=C(Nc1cccc(F)c1)Nc1ccc(Cl)cn1	-135*
N#CC1=C2C=Cc3ccccc3N2CCCC1=O	-74*
CCCCCCc1cc2cc(C(=O)Nc3ccccc3)c(=O)oc2cc1O	92
N#C/C(=C\c1ccc(OC(=O)c2cccs2)cc1)c1nc2ccccc2[nH]1	-153*
Cc1cc(NC(=O)c2cccs2)ncc1NC(=O)C(C)C	-145*
CCc1ccc(O)c(N=Cc2cccc(C)c2O)c1	-131*
O=C(Nc1nccs1)c1cccc(NC(=O)C(F)(F)F)c1	-86*
O=C(Nc1ccc(-c2cn3ccccc3n2)cc1)c1cccs1	-129*
C/C(CC(=O)Nc1cc(C)cc(C)c1)=N\NC(=O)c1ccccn1	-165*
SMILES	aSyn UTR act
COc1ccccc1CNC(=O)[C@@H]1CCCN1S(=O)(=O)c1ccc(C)cc1	-113*
C/C(=N\NC(=S)Nc1ccccc1)C1Cc2ccccc2C(=O)O1 (stereo unspecified)	-154*
FC(F)Oc1ccc(C2N=C(c3ccccc3)NO2)cc1 (stereo unspecified)	-199*
O=C(NNC(=O)c1cccc2ccccc12)c1ccc2c(c1)OCO2	-94*
CCOC(=O)C(C)Oc1cccc2c(=O)n(CC(=O)NCc3ccc(F)cc3)ccc12 (stereo unspecified)	68
O=C(c1cc2ccccc2oc1=O)N1CCN(c2ncccn2)CC1	-92*
Cc1ccc(C(=O)N2CCN3C(=O)c4ccccc4C23c2ccc(Cl)cc2)cc1 (stereo unspecified)	-69*
Cc1cccc(Nc2nc3ccccc3s2)c1C	-181*
Cn1c(N2CCOCC2)c(/C=N/OC(=O)c2ccc(F)cc2)c2ccccc21	73
